Composite z-score and z-score data for ten molecules are collected here from PubChem BioAssay.

Assay [1] is described as follows: binders of probe aFSTL3 on microarray, primary screen, stem cell growth factor project, biochemical, small-molecule microarray, fluorescence 635/667 (AID 1064).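 Note: measures binding of the biotinylated anti-FSTL3 antibody to printed compounds.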 Particulars: higher = more signal.
Assay [2] in a line: binders from COS7 lysate, DM2A8 probe, primary screen, torsin A project, cell lysate, small-molecule microarray, fluorescence 635/667 (AID 1065). Particulars: higher = more signal, COS7 lysate expressing mutant human TOR1A.
The nature of assay [3]: binders of probe aFGF2 on microarray, primary screen, stem cell growth factor project, biochemical, small-molecule microarray, fluorescence 635/667 (AID 1067).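 Note: measures binding of biotinylated aFGF2 protein to printed compounds on slides; z-score merges feature fluorescence and signal-to-noise across triplicate slides.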 Particulars: higher = more signal.
Assay [4] in a line: binders of probe aFGF10 on microarray, primary screen, stem cell growth factor project, biochemical, small-molecule microarray, fluorescence 635/667 (AID 1071).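 Note: score merges 667 nm spot intensity and signal to noise from triplicate slides.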 Particulars: higher = more signal.
The target in assay [5] is Neurogenic locus notch homolog protein 2 (Homo sapiens) (UniProt Q04721). Description: Notch2 binders on small-molecule microarrays, primary screen, biochemical, small-molecule microarray, 635 nm fluorescence, stem cell growth factors (AID 1073). Particulars: Notch2 binding, higher = more signal.
The target in assay [6] is Pro-neuregulin-1, membrane-bound isoform (Homo sapiens) (UniProt Q02297). Description: NRG1 binders on small-molecule microarrays, primary screen, psychiatric disease protein project, biochemical, small-molecule microarray, fluorescence 635/667 (AID 1075).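 Note: score combines 667 nm spot fluorescence with signal to noise.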 Particulars: NRG1 binding, 635 nm fluorescence, higher = more signal.
Assay [7] relates to Neuregulin-1 EGF-like domain. Description: binders of neuregulin-1 EGF-like domain, primary screen, biochemical, small-molecule microarray, 635 nm fluorescence (AID 1081).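 Note: binding of the protein to compounds printed on small-molecule microarray slides.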 Particulars: small-molecule microarray binding, higher = more signal.
A short description of assay [8]: FRG1 promoter luciferase signal modulators, primary screen, FRG1 inhibition for FSHD, cell-based, C2C12 myotubes, firefly/Renilla luciferase, luminescence (AID 1084). Particulars: higher = more signal, called active from +8 up or from −8 down.
Assay [9] in a line: binders of probe aFST on microarray, primary screen, stem cell growth factor project, biochemical, small-molecule microarray, fluorescence 635/667 (AID 1086).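 Note: score merges 667 nm fluorescence with signal-to-noise of each printed compound spot.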 Particulars: higher = more signal.
Assay [10] in a line: binders of probe aHhip on microarray, primary screen, stem cell growth factor project, biochemical, small-molecule microarray, fluorescence 635/667 (AID 1087).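 Note: score merges spot fluorescence at 667nm with spot signal to noise ratio.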 Particulars: higher = more signal.

Molecules are shown by their SMILES. Activity calls are given as the source filed them.

Neurogenic locus notch homolog protein 2 (Homo sapiens), sequence (Q04721 whole entry, looked up, canonical isoform): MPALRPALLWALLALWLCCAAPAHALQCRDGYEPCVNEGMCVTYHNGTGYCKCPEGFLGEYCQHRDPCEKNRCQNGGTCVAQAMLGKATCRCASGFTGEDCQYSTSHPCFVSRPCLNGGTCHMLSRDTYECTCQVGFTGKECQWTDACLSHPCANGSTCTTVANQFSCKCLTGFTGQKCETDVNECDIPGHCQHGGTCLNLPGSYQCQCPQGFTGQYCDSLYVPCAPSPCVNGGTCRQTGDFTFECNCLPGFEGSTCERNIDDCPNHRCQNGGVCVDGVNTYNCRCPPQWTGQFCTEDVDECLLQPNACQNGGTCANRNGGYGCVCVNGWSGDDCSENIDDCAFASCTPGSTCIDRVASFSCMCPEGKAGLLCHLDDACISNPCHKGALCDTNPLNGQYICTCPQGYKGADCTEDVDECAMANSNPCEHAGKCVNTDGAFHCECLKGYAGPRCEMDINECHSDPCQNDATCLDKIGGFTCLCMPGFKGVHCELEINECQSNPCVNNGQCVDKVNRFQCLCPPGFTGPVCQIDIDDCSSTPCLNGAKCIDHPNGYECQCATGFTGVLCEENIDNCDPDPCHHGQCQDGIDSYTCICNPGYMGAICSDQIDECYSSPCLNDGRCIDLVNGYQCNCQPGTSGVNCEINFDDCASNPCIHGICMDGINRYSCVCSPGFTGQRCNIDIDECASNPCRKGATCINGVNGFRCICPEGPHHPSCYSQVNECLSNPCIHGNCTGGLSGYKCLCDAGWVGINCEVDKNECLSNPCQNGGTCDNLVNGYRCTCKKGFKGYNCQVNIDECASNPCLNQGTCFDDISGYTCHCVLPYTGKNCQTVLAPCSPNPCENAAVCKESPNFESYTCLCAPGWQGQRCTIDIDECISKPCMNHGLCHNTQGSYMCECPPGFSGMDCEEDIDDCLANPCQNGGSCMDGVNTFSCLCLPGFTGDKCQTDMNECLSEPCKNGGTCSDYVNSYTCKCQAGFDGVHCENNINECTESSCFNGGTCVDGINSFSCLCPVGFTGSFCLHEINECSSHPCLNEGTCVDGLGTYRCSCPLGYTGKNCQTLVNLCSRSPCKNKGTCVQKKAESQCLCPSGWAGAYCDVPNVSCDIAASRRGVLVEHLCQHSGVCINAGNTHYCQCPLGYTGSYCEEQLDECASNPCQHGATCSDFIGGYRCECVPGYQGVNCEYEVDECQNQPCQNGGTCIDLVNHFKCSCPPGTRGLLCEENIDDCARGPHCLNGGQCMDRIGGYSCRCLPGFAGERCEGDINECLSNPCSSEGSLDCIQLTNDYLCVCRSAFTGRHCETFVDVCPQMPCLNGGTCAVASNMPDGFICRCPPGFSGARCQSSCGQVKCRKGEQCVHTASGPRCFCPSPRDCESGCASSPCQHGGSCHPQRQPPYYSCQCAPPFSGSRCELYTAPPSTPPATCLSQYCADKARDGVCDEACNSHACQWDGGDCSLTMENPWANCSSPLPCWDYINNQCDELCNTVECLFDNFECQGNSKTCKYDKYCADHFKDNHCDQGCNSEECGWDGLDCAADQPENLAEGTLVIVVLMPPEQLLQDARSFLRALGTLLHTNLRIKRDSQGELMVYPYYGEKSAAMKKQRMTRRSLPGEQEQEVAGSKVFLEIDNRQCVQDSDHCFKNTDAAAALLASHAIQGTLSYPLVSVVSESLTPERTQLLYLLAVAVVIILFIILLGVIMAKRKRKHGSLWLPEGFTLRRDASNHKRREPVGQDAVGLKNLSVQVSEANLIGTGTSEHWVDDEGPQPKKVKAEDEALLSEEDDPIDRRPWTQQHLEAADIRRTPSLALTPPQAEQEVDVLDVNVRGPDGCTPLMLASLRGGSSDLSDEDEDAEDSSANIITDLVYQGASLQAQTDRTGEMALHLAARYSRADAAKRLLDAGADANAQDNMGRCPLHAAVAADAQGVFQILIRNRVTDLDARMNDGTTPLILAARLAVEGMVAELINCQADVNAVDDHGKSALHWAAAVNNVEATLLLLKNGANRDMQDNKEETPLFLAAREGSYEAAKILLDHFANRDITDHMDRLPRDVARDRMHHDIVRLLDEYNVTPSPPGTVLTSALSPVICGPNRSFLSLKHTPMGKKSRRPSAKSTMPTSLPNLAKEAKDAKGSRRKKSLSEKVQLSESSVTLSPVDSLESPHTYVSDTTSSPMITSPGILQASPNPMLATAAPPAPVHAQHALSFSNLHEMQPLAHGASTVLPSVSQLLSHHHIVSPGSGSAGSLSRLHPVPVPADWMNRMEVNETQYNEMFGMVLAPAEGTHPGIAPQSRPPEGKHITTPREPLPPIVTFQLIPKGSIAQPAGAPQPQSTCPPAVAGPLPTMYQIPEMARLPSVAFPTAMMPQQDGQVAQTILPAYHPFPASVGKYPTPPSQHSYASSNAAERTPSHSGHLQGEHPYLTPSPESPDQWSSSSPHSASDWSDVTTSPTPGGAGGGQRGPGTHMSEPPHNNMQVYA
Pro-neuregulin-1, membrane-bound isoform (Homo sapiens), sequence (Q02297 whole entry, looked up, the tested form may be a part, canonical isoform): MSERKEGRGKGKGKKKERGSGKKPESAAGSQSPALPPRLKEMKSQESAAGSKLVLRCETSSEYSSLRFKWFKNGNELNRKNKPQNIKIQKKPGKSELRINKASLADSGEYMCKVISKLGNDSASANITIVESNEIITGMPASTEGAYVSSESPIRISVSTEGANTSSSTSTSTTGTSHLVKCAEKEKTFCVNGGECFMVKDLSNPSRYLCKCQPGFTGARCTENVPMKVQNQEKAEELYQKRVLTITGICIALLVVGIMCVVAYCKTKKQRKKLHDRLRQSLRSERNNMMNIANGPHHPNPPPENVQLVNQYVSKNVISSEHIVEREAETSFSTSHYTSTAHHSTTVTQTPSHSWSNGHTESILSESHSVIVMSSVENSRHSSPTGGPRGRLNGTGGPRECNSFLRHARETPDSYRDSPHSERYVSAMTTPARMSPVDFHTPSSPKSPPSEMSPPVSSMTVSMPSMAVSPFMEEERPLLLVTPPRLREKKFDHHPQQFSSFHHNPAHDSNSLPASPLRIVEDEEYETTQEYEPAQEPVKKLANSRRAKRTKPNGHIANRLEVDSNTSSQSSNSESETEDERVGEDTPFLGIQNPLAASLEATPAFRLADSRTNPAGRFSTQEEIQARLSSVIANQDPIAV

For the molecule `CC1=C([C@H](O)CCc2ccccc2)[C@H](CO)[C@@H]2C(=O)N(C)C(=O)[C@@H]2C1`, the composite z-score was -0.0659 in assay [1]; 0.388 in [2]; 0.411 in assay [3]; 0.0805 in assay [4]; 0.451 in assay [5]; 0.174 in assay [6]. Moreover, the composite z-score in [7] is 0.493; in assay [9], 0.0014; in assay [10] it was -0.137. In addition, in assay [8], the z-score was -0.445 (inactive).

With `C[N+](C)(C)CCCCCCNC(=O)[C@H]1C[C@H]2C(=O)NCC(=O)N2[C@H]1c1ccc(O)cc1`, the composite z-score in assay [1] was -0.411; in assay [2], 0.71; in assay [3], -0.0973; in [4], 0.776; in [5], 0.0422; in assay [6] it was 1.52. Besides, the composite z-score is 1.17 in assay [7], 0.358 in [9] and -0.744 in assay [10]. In addition, the z-score in assay [8] was 4.03 (inactive).

Regarding `CCOC(=O)C[C@H]1[C@H](OC(=O)c2cc3ccccc3oc2=O)[C@@H](NC(=O)c2ccc(-c3ccccc3)cc2)c2cc(OCCCO)ccc2N1C(=O)c1ccccc1`, the composite z-score in assay [1] was -0.561; in assay [2], 1.07; in [3], 0.0407; in assay [4], 0.731; in assay [5] it was 1.36; in [6], 0.687. Further, the figures for the composite z-score in assay [7], in assay [9] and in [10] were 1.31, 0.497 and 0.102, respectively. The z-score in assay [8] was 0.335 (inactive).

Regarding `COC(=O)[C@H](Cc1ccccc1)N1CC(/C=C/C2CC2)=C[C@H]1[C@H](O)Cc1ccccc1`, the composite z-score in assay [1] was -0.284; in [2], 0.177; in [3] it was -0.104; in assay [4], 0.6; in [5] it was 0.34; in [6], 0.821. Also, the figures for the composite z-score in assay [7], in assay [9] and in [10] were 1.01, 0.101 and 0.0274, respectively. For the same molecule, the z-score in [8] was -2.56 (inactive).

As to `COC(=O)[C@@]1(Cc2ccccc2)[C@H]2c3cc(C(=O)N(C)C)n(Cc4c(CO)[nH]cc(C)c4=O)c3C[C@H]2CN1C(=O)c1ccccc1`, the composite z-score in assay [1] was determined as 0.268; in assay [2], 0.311; in assay [3] it was 0.206; in [4] it was 0.528; in assay [5], 1.53; in [6], 1.49. Moreover, the composite z-score was 1.38 in [7], 0.608 in assay [9] and 0.0456 in assay [10]. In addition, the z-score in [8] is -0.325 (inactive).

For `CC(C)C(=C=CC[C@H](O)c1ccc(OCCO)cc1)C[C@H](O)c1ccccn1`, the composite z-score in assay [1] is -0.331; in assay [2], -0.0844; in assay [3], -0.129; in assay [4] it was 0.679; in [5] it was -0.0686; in assay [6] it was 0.243. Moreover, the composite z-score in assay [7] was 1.28; in assay [9] it was -0.249; in assay [10], -0.0618. In addition, in assay [8], the z-score is -0.0915 (inactive).

`O=C(NCc1ccccc1)[C@@H]1c2ccccc2C(=O)N(Cc2ccccc2C(F)(F)F)[C@H]1c1ccc(CO)cc1`: the composite z-score in assay [1] is -0.234; in assay [2] it was 0.55; in assay [3] it was -0.0451; in assay [4], -0.0459; in assay [5], -0.927; in assay [6], 0.48. Also, the composite z-score in assay [7] was 1.25; in [9] it was -0.428; in assay [10] it was -0.293. Besides, the z-score in assay [8] is -3.23 (inactive).

`COCCOC(=O)N1C(=O)[C@@]2(c3cc(C#CC4=CCCCC4)ccc31)[C@H](c1ccc(OCCO)cc1)N1[C@H](c3ccccc3)[C@H](c3ccccc3)OC(=O)[C@H]1[C@@H]2C(=O)N1CCN(c2ncccn2)CC1`: the composite z-score in assay [1] came to 0.0516; in [2], 0.504; in assay [3], 0.0664; in assay [4] it was 0.874; in assay [5], 1.31; in assay [6] it was 0.521. In addition, the composite z-score in [7] is 1.05; in [9] it was 0.59; in [10] it was 0.0053. For the same molecule, in assay [8], the z-score is -0.64 (inactive).

Consider `COc1cc(OC)c(C(O)C2C=CC3C(=O)N(c4ccccc4)C(=O)C3N2Nc2ccccc2)cc1Br` (stereo not given), for which the composite z-score is 0.0555 in [1]; -0.01 in assay [2]; 0.0393 in assay [3]; 0.208 in [4]; 0.878 in assay [5]; 1.66 in [6]. The composite z-score in assay [7] worked out at 0.936; in [9] it was 0.558; in [10] it was 0.0139. The z-score in assay [8] is 0.203 (inactive).

`COC(=O)[C@@]1(Cc2ccc(OC)cc2)[C@H]2c3cc(C(=O)N(C)C)n(CCO)c3C[C@H]2CN1C(=O)c1ccccc1`: the composite z-score in [1] was 0.494; in [2], 2.56; in [3] it was 0.152; in assay [4], -0.359; in assay [5], 0.993; in assay [6], 2.13. Further, the results for the composite z-score in [7], in assay [9] and in assay [10] were -0.139, 0.871 and 0.0365, respectively. Also, the z-score in assay [8] was 1.63 (inactive).
